# Experimental data as given in the supplement of paper PMC9177965.
# “And” between values parts separate entries of the source, which are not always exact repeats. Equal entries are not always repeated.
# System: HT29 sg-Ctrl (RNF43 wildtype)
# Test: cell viability activity relative to DMSO (negative = inhibition); higher = more viable cells (less growth inhibition)
# Settings: 5 µM; 96 h
# Description: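 Broad Repurposing Library primary screen at a single dose of 5 uM. HT29 sg-Ctrl and HT29 RNF43 G659fs CRISPR-edited isogenic cells were seeded at 2500 cells/well in 384-well plates in duplicate and treated for 96 h. Viability was read by CellTiter-Glo and reported as % activity relative to DMSO, with MG132 as the positive control (negative = growth inhibition).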
row,SMILES,cell viability activity
1,COc1cc2cc(c1Cl)N(C)C(=O)C[C@H](OC(=O)C(C)C)[C@]1(C)O[C@@H]1[C@H](C)[C@@H]1C[C@@](O)(NC(=O)O1)[C@H](OC)/C=C/C=C(\C)C2,-61.7%
2,NC(=O)c1cn([C@@H]2O[C@H](CO)[C@@H](O)[C@H]2O)c2ncnc(N)c12,-93%
3,CC[C@@]1(O)C(=O)OCc2c1cc1n(c2=O)Cc2cc3ccccc3nc2-1,-91.5%
4,COc1ccc(CCN2CCC(Nc3nc4ccccc4n3Cc3ccc(F)cc3)CC2)cc1,-3.92%
5,CC[C@H]1CN2CCc3cc(OC)c(OC)cc3[C@@H]2C[C@@H]1C[C@H]1NCCc2cc(OC)c(OC)cc21,-92.7% and -98.3%
6,COc1ccc(C[C@H]2NC[C@H](O)[C@H]2OC(C)=O)cc1,-95.3%
7,Cn1c(COP(=O)(NCCBr)NCCBr)cnc1[N+](=O)[O-],-27.3%
8,C[C@]12CC[C@H]3[C@@H](CC[C@]4(O)C[C@@H](O)CC[C@]34C=O)[C@@]1(O)CC[C@@H]2C1=CC(=O)OC1,-75.5%
9,Oc1cc(Cl)ccc1Oc1ccc(Cl)cc1Cl,-92.8%
10,O=Cc1cn(Cc2ccc(Cl)cc2)c2ccccc12,-88.6%
11,C=C1[C@@H](C)[C@H]2[C@H](Cc3ccccc3)NC(=O)[C@]23OC(=O)/C=C/[C@H](O)CCC[C@@H](C)C/C=C/[C@H]3[C@@H]1O,-36.1%
12,COc1cc([C@@H]2c3cc4c(cc3[C@H](O)[C@H]3COC(=O)[C@H]23)OCO4)cc(OC)c1OC,-58.2%
13,C[C@@H]1O[C@@H](O[C@@H]2C=C3CC[C@@H]4[C@H](CC[C@]5(C)[C@@H](c6ccc(=O)oc6)CC[C@]45O)[C@@]3(C)CC2)[C@H](O)[C@H](O)[C@H]1O,-87.4%
14,Cc1sc2c(c1C)C(c1ccc(Cl)cc1)=N[C@@H](CC(=O)Nc1ccc(O)cc1)c1nnc(C)n1-2,-59.2%
15,N#Cc1cn([C@@H]2O[C@H](CO)[C@@H](O)[C@H]2O)c2ncnc(N)c12,-89.9%
16,C[C@@H]1CC[C@@]2(OC1)O[C@H]1C[C@H]3[C@@H]4CC=C5C[C@@H](O[C@@H]6O[C@H](CO)[C@@H](O[C@@H]7O[C@@H](C)[C@H](O)[C@@H](O)[C@H]7O)[C@H](O)[C@H]6O[C@@H]6O[C@@H](C)[C@H](O)[C@@H](O)[C@H]6O)CC[C@]5(C)[C@H]4CC[C@]3(C)[C@H]1[C@@H]2C,-63.5%
17,C/C=C(\C)C(=O)N[C@@H](c1ccccc1)[C@@H](O)C(=O)O[C@H]1C[C@@]2(O)[C@@H](OC(=O)c3ccccc3)[C@@H]3[C@]4(OC(C)=O)CO[C@@H]4C[C@H](O)[C@@]3(C)C(=O)[C@H](OC(C)=O)C(=C1C)C2(C)C,-69.3%
18,CCNC(=O)C[C@@H]1N=C(c2ccc(Cl)cc2)c2cc(OC)ccc2-n2c(C)nnc21,-59.5%
19,O=C(C[C@H]1NCCC[C@@H]1O)Cn1cnc2cc(Br)c(Cl)cc2c1=O,-86.5%
20,Cc1sc2c(c1C)C(c1ccc(Cl)cc1)=N[C@@H](CC(=O)OC(C)(C)C)c1nnc(C)n1-2,-61.7%

row,SMILES,cell viability activity
1,CC[C@@H]1/C=C/C=C/C[C@H](C)[C@H](O)[C@](C)(O)C(=O)[C@H](C)[C@@H](O)[C@H](C)C(=O)[C@H](C)[C@@H](O)[C@H](C)/C=C/C(=O)O[C@H]2[C@@H](C)[C@@H](CC1)O[C@@]1(CC[C@@H](C)[C@@H](C[C@H](C)O)O1)[C@@H]2C,-42.2%
2,CCN(CC)CCO[C@H]1CC[C@@]2(C)C(=CC[C@@H]3[C@@H]2CC[C@]2(C)C(=O)CC[C@@H]32)C1,-52.8%
3,Fc1cc(F)c2c(c1)[C@H]1C=CC[C@H]1C(c1cccnc1)N2 (stereo not given in full),-92.9% and -73.9%
4,Oc1cccc2cccnc12,-34.8%
5,CC(C)(C)c1cc(C=C(C#N)C#N)cc(C(C)(C)C)c1O,-67.3%
6,CC(=O)O[C@@]12CO[C@@H]1C[C@H](O)[C@@]1(C)C(=O)[C@H](O)C3=C(C)[C@@H](O)C[C@@](O)([C@@H](OC(=O)c4ccccc4)[C@H]21)C3(C)C,-62.6%
7,O=[N+]([O-])C=Cc1ccc2c(c1)OCO2,-21%
8,C/C1=C/C[C@@H](/C(C)=C/c2csc(C)n2)OC(=O)C[C@H](O)C(C)(C)C(=O)[C@H](C)[C@@H](O)[C@@H](C)CCC1,-42.3%
9,CC(C)[C@]12O[C@H]1[C@@H]1O[C@]13[C@]1(O[C@H]1C[C@H]1C4=C(CC[C@@]13C)C(=O)OC4)[C@@H]2O,-87.8% and -92.2%
10,CN1CCN(c2cccc3[nH]c(=O)oc23)CC1,-54.8%
11,COC(=O)C[C@](O)(CCC(C)(C)O)C(=O)O[C@@H]1C(OC)=C[C@]23CCCN2CCc2cc4c(cc2[C@H]13)OCO4,-83.6%
12,C[C@]12CC[C@H](O)C[C@H]1CC[C@@H]1[C@@H]2C[C@@H](O)[C@]2(C)[C@@H](C3=CC(=O)OC3)CC[C@]12O,-79.8%
13,CO[C@H]1C[C@H](O[C@H]2CC[C@@]3(C)[C@H](CC[C@@H]4[C@@H]3CC[C@]3(C)[C@@H](C5=CC(=O)OC5)[C@@H](OC(C)=O)C[C@]43O)C2)O[C@@H](C)[C@@H]1O,-90.4%
14,CCCCCCCCCCCCCCCC[n+]1ccccc1,-79.9%
15,C=C(C)[C@H]1Cc2c(ccc3c2O[C@@H]2COc4cc(OC)c(OC)cc4[C@@H]2C3=O)O1,-75.8%
16,C/C(=C\c1csc(C)n1)[C@@H]1C[C@@H]2O[C@@H]2CCC[C@H](C)[C@H](O)[C@@H](C)C(=O)C(C)(C)[C@@H](O)CC(=O)O1,-51.9%
17,C[C@]12O[C@H](C[C@]1(O)CO)n1c3ccccc3c3c4c(c5c6ccccc6n2c5c31)CNC4=O,-84.6%
18,COc1cc2c(c(OC)c1OC)-c1ccc(OC)c(=O)cc1[C@@H](NC(C)=O)CC2,-46.1% and -57.8%
19,C[C@H]1CCC/C=C/[C@@H]2C[C@H](O)C[C@H]2[C@H](O)/C=C/C(=O)O1,-98.3% and -96.8%
20,N#CC(C#N)=NNc1cccc(Cl)c1,-68.2%
